High-throughput results from PubChem BioAssay.
In the library only some 4.5% were active in any assay of this set; here they are far more common.
DAX1 inh-1: inhibits human nuclear receptor DAX1 | AID 504766 | 340,000 tested, 0.99% active | P51843 | HEK293 Gal4-DAX1 luciferase reporter, luminescence | inhibition, % at 6.75 µM;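 active means inhibition above the mean over all tested compounds plus 3 SD, cut at about 4.2% in these data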;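 further: 0% = DAX1-transfected cells with DMSO and 100% = empty-vector control cells with DMSO; inhibition shows as a rise in luminescence from relieved DAX1 repression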
Target sequence (P51843 207-470 limits assumed): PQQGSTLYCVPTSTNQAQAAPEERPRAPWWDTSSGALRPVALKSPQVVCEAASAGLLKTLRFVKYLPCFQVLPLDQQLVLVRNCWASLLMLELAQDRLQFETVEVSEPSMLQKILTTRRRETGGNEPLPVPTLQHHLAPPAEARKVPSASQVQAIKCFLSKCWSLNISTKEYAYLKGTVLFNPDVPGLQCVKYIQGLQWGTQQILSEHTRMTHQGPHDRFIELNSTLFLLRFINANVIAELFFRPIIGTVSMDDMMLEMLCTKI
FXN GAA850 act: activators of GAA850 frataxin (FXN) promoter | HEK293 lucGAA850 FXN promoter luciferase reporter, 24 h; percent of 10 µM SAHA response | activation, % at 6 µM | 360,000 tested, 0.56% active | AID 540364;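 active means activation above the average of all compounds screened plus 3 SD, cutoff fixed separately per campaign, cut at about 7.5% in these data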;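 further: 0% = DMSO wells and 100% = 10 µM SAHA wells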
DAX1 inh-2: inhibitors of DAX1 repression of SF-1 activated StAR promoter. HEK293T StAR-luciferase reporter, SF-1/DAX-1 repression relief. inhibition, % at 6.8 µM. 370,000 tested, 1.1% active. AID 652010;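 active means inhibition above the mean over all tested compounds plus 3 SD, cut at about 3.6% in these data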;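 further: 0% = DAX-1 cells with DMSO and 100% = cells lacking DAX-1 with DMSO; higher inhibition means more luminescence from relief of DAX-1 repression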
hcDAF-12 act: activators of H. contortus DAF-12 nuclear receptor | activation, % at 6.8 µM | 370,000 tested, 1.4% active | HEK293 hcDAF-12 lit1-tk-luc reporter, luminescence; 0% DMSO, 100% Δ7-dafachronic acid;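 active means activation above the mean of all tested compounds plus 3 SD, cut at about 5.5% in these data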;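 further: 100% = response to 3 µM Δ7-dafachronic acid high control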
hgDAF12 agonist: activates the H. glycines DAF-12 receptor ligand-binding domain. HEK293 GAL4-hgDAF12 UAS-luciferase reporter, agonist luminescence; normalized to butyrate control. activation, % at 6.8 µM. 370,000 tested, 1.8% active. AID 687014;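 active means activation above a cutoff set at the mean of all screened compounds plus 3 SD, cut at about 10% in these data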;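 further: 0% = DMSO wells and 100% = sodium butyrate wells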
ssDAF12 agonist: activators of S. stercoralis DAF-12 nuclear receptor; 370,000 tested, 1% active; activation, % at 6.8 µM; HEK293 ssDAF-12/GRIP1 lit1-tk-luc reporter, luminescence; % of 3 µM dafachronic acid response;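 active means activation above the mean over all tested compounds plus 3 SD, cut at about 0.9% in these data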;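 further: 0% = DMSO-only wells and 100% = 3 µM delta7-dafachronic acid wells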
Starred values were filed as active, the others as inactive; . = no result given.

SMILES | DAX1 inh-1 | FXN GAA850 act | DAX1 inh-2 | hcDAF-12 act | hgDAF12 agonist | ssDAF12 agonist
CCOc1ccc(C(=O)NCC(=O)OCc2nnc(-c3ccccc3)o2)cc1OCC | 1 | 1 | 4.2* | 0 | -2 | -1
O=C(O)/C=C\C(=O)Nc1ccccc1C#Cc1ccccc1 | 2 | 2 | 1 | 1 | 10* | -1
CN(c1ccccc1)S(=O)(=O)c1cccc(NC(=O)CCN2C(=O)C3CCCCC3C2=O)c1 (stereo not drawn) | -1 | 0 | -2 | 1 | 0 | 1.8*
CCOC(=O)CCc1c(C)nc(SCc2ccc(C(=O)O)cc2)c(C#N)c1C | 6.0* | 2 | 0 | -1 | -1 | -1
O=C(CC1C=CCC1)OCCN1CCN(C2CN(Cc3cn(Cc4ccccc4Cl)nn3)S(=O)(=O)C2)CC1 (stereo not drawn) | . | . | 0 | 0 | -4 | -2
CCOc1ccc(-n2c(SC/C=C/c3ccccc3)nnc2-c2cccs2)cc1 | . | . | -1 | -1 | 1 | -2
CC(=O)NC(C)C12CC3CC(CC(CC(=O)O)(C3)C1)C2 (stereo not drawn) | 4.4* | 0 | 0 | -1 | 1 | -1
Cc1occc1C(=O)Nc1ccc(Br)cc1F | 2 | 4 | 1 | 2 | 12* | 0
CC(=O)c1cccc(OC(=O)c2cc(S(=O)(=O)N3CCOCC3)ccc2N2CCCC2)c1 | 0 | 1 | 0 | 0 | -1 | -1
Cc1cccc(C)c1NC(=O)CN(c1c(C)cccc1C)S(C)(=O)=O | 5.0* | -3 | 0 | 2 | 2 | 0
COc1ccccc1NC(=O)NC(N)=O | 4.3* | -2 | 0 | -1 | 3 | -1
OCC(O)CNC(=S)NC1CCCCC1 (stereo not drawn) | 4.9* | -1 | 0 | -1 | 0 | -1
Cc1cc(=O)[nH]c2ccc(S(=O)(=O)Nc3ccccc3)cc12 | 4.2* | 2 | 0 | 1 | 0 | 0
CC(=O)CSc1nc2ccccc2s1 | 1 | 3 | 0 | -1 | 4 | 0
Nn1c(SCC(=O)Nc2cc(C(F)(F)F)ccc2Cl)nnc1-c1n[nH]c2c1CCC2 | . | . | -1 | -2 | 2 | -1
Cc1cc(C)nc(N/C(=N\S(=O)(=O)Cc2ccccc2)Nc2ccccc2Br)n1 | 4.4* | 0 | 1 | 1 | 3 | 0
CCCCN1CC[C@H](C)Oc2cc(Br)ccc2S1(=O)=O | . | . | 0 | 1 | -1 | -1
Cc1ccc(NC(=O)c2ccc(CS(=O)(=O)Cc3ccccc3C)o2)cc1C | . | . | -3 | -2 | 1 | -1
C=CCN1C(=O)[C@H](CC(=O)N2CCN(C(=O)c3ccco3)CC2)[C@@]2(C(=O)OCC)CCCC=C12 | . | . | 0 | -1 | -1 | -1
CCOc1ccccc1N(CC(=O)NC1CCCC1)C(=O)CNC(=O)c1cccs1 | -1 | 0 | 0 | -2 | 1 | -1
O=C(O)c1cccc(NC2=C(Cl)C(=O)c3ccccc3C2=O)c1 | -1 | 4 | 1 | 3 | 3 | -1
Cc1nc(NC(=O)C2CC2)sc1C(=O)N1CCCCC1 | 0 | 2 | 1 | -2 | -1 | -1
O=C(NC1CCCCCCC1)c1ccc(F)cc1 | 2 | 5 | 2 | 4 | 11* | 0
COCCCn1c(=O)/c(=C\c2cccc(OC)c2OC)s/c1=C(/C#N)C(=O)Nc1ccc(C(=O)O)cc1 | 4.3* | -3 | 0 | 1 | -2 | -1
N/C(=N\NC(=O)Nc1ccc(Cl)cc1)c1ccccn1 | 2 | 2 | 1 | 5.6* | 5 | 0
SMILES | DAX1 inh-1 | FXN GAA850 act | DAX1 inh-2 | hcDAF-12 act | hgDAF12 agonist | ssDAF12 agonist
COC(=O)c1cc(-c2ccc(Cl)s2)c(=O)n2c1CCC2 | . | . | 1 | 6.5* | 2 | -1
CCCC[C@H]1C2CC(OC(=O)Nc3ccc(F)cc3)C(C2)[C@H]2CCCCN21 (stereo partly drawn) | . | . | -1 | -1 | 0 | 0
Cc1ccc(S(=O)(=O)NCC(=O)Nc2cccc([N+](=O)[O-])c2)cc1 | 0 | 0 | -1 | 5 | 1 | 1.7*
N#CC(=C(O)CN1CCN(c2ccccc2F)CC1)c1nc(-c2ccccc2)cs1 | 0 | -1 | -1 | -1 | 0 | -1
CCN(Cc1cc(=O)[nH]c2ccccc12)C(=O)c1ccc(C)cc1 | 1 | 2 | 1 | 2 | 1 | 1.8*
O=C(COC(=O)c1cccnc1)Nc1cccc2ccccc12 | 4.5* | 0 | 0 | 0 | 0 | 0
Cc1ccc(-c2nc3ncccn3c2NC(=O)Nc2ccc(F)cc2)cc1 | . | . | 1 | -3 | 0 | -1
c1ccc(-c2ccc3ncccc3n2)cc1 | . | . | 3.7* | 2 | 8 | 0
Cc1ccc(OS(=O)(=O)c2c(C)nn(C)c2Cl)c(C)c1 | 0 | 0 | 1 | -1 | -1 | -1
O=C(OCc1ccccc1)c1c(-c2ccccc2)oc2c1C(OCCO)CCC2 (stereo not drawn) | . | . | -1 | 1 | 1 | 1.5*
Cc1ccc(O)c(C(=O)CC(=O)c2ccc(Cl)cc2)c1 | 2 | 6 | 2 | 5 | 11* | 0
CC1(C2CC2)NC(=O)N(CC(=O)N2CCN(c3ccc(F)cc3)CC2)C1=O (stereo not drawn) | 1 | -1 | 0 | -3 | 0 | -1
CN(Cc1nc2ccccc2c(=O)[nH]1)C(=O)c1cccc(S(=O)(=O)N2CCCC2)c1 | 1 | 1 | 3.7* | -1 | 2 | -1
O=C(Nc1ccc([N+](=O)[O-])cc1)C(Cc1ccccc1)N1C(=O)c2cccc3cccc(c23)C1=O (stereo not drawn) | 0 | 1 | 0 | 5 | 3 | 1.4*
Cc1cc(C)nc(NC(=O)/C=C/c2ccc(Cl)cc2Cl)c1 | 1 | 2 | 1 | 0 | 4 | -1
CC(=O)N1c2cc(S(=O)(=O)N3CCN(c4ccccc4F)CC3)c(Br)cc2CC1C (stereo not drawn) | . | . | -2 | -2 | -3 | -1
CCc1cc(C(=O)N2CCCC(CCC(=O)NCc3cccc(OC)c3)C2)no1 (stereo not drawn) | 1 | 0 | 0 | -1 | -1 | -1
CCc1ccc(NC(=O)c2cccc(C(=O)Nc3ccc(CC)cc3)n2)cc1 | -2 | 4 | 0 | 3 | 1 | -1
Cc1nc(NC(=O)c2cccc(Cl)c2)sc1C(=O)N1CCCCC1 | 0 | 5 | 2 | 0 | 11* | -1
Clc1cccc(/C=N\Nc2nccs2)c1 | 1 | 4 | 2 | 4 | 11* | 0.9*
CCCc1cc(C(=O)Nc2ccc(CC)cc2)no1 | 3 | 3 | 2 | 5 | 11* | 0
Clc1ccc(CSc2ccc(-c3ccco3)nn2)cc1 | 0 | 3 | 0 | 1 | 6 | -1
COc1ccccc1NC(=O)Nc1ccc2c(c1)nnn2C | 1 | 1 | 2 | 2 | 0 | -1
COc1ccc(/C=N/n2c(C)nc3ccccc3c2=O)cc1 | 0 | 2 | 0 | -1 | 2 | 0
C[C@H](O)[C@@H]1CN2CCc3ccc(N4CCOCC4)cc3[C@@H]2C[C@@H]1N(C)CC1CCCCC1 | . | . | -1 | 0 | -1 | -1
CN(C(=O)c1cc(-c2ccc3c(c2)OCO3)on1)c1ccccc1 | 3 | 7 | 1 | 3 | 11* | 0
